From PubChem BioAssay AID651598 (Sanford-Burnham Center for Chemical Genomics, 2012)
Several values for one entry are separate records, joined by “and”; a condition that tells them apart may be missing. Equal values may be shown once.

Target: Apelin receptor (Homo sapiens) (UniProt P35414)
Test: apelin receptor (APJ) antagonists, SAR follow-up, counter-screen for CXCR6 antagonist project, cell-based, beta-arrestin, DiscoveRx, panel, CHO-K1 (AID 651598)
Settings: CHO-K1 PathHunter beta-arrestin luminescence, antagonist mode; run 4, at 80 µM (top of the series)

Apelin receptor (Homo sapiens), sequence (P35414 whole entry, looked up): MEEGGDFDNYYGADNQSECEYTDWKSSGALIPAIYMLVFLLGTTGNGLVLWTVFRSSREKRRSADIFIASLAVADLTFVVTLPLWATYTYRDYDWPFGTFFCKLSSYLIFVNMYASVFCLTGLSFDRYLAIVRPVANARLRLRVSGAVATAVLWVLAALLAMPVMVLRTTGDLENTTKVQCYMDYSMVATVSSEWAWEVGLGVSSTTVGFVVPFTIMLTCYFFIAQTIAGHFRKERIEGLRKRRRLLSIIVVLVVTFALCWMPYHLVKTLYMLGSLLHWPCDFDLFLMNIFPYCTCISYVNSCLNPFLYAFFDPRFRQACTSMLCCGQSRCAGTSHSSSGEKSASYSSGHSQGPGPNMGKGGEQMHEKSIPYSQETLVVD

Compound	inhibition
COc1cc(C(=O)NC2CCN(CC(=O)Nc3ccccc3)CC2)cc(OC)c1OC	-1.54%
COc1cc(C(=O)NC2CC3CCC(C2)N3CC(=O)Nc2ccccc2)cc(OC)c1OC (stereo not drawn)	-13.5% and 16.7%
COc1cc(C(=O)NC2CC3CCCC(C2)N3CC(=O)Nc2ccccc2)cc(OC)c1OC (stereo not drawn)	17% and 11.6% and 7.8%
